Reference: the supplement of paper PMC6555819

Key:
Test in all cases: PBM binding z-score (relative to random genomic background probes); higher = stronger binding; sequences stand for … in GC…GCGATTGACAGCGTAGAATGAAGG
[1] = tested on: RARb homodimer (NR concentration 270 nM)
Summary of the method: (§1)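 Each nuclear receptor dimer, without ligand, was incubated for 1 h on custom Agilent 4×180K protein-binding microarrays. Binding was detected with antibodies against each partner (one per run), and scanned fluorescence was regression-normalized. The binding z-scores are referenced to random human genomic background probes.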

[2] = tested on: RARg:RXRa (NR concentration 270 nM, RXRa partner concentration 90 nM)
Summary of the method: as §1

[3] = tested on: RARg homodimer (NR concentration 270 nM)
Summary of the method: as §1

[4] = tested on: RXRa DBDmut IVT, anti-RXR (DBD mutation: RXRa K156A/R161A, NR concentration 90 nM)
Summary of the method: as §1

[5] = tested on: RXRa homodimer (NR concentration 180 nM)
Summary of the method: as §1

[6] = tested on: THRa:RXRa (NR concentration 90 nM, RXRa partner concentration 90 nM)
Summary of the method: as §1

[7] = tested on: THRa homodimer (NR concentration 90 nM)
Summary of the method: as §1

[8] = tested on: VDR homodimer (NR concentration 270 nM)
Summary of the method: as §1

| Sequence | PBM binding z-score [1] | PBM binding z-score [2] | PBM binding z-score [3] | PBM binding z-score [4] | PBM binding z-score [5] | PBM binding z-score [6] | PBM binding z-score [7] | PBM binding z-score [8] |
| --- | --- | --- | --- | --- | --- | --- | --- | --- |
| ACTATTAGTTGACTTAGGGTAACCGATACGACGC | 0.611 | 0.744 | 0.754 | 0.853 | 0.525 | 2.77 | 1.43 | 0.184 |
| TCTATTAGTTGATTAGGTCAACCGAAACAGCGGA | 3.09 | 2.8 | 2.68 | 1.55 | 2.1 | 3.1 | 2.74 | 1.2 |
| AACACAGGGTCATCGTAGGCCAGAGTACGCACAG | 3.59 | 5.74 | 5.13 | 3.79 | 6.58 | 4.5 | 1.69 | 3.84 |
| TCATTTAGGTAAACAGGTGAAAGTCCGTAAGTTA | 1.09 | 0.646 | 0.406 | 1.59 | 0.903 | 1.52 | 1.13 | 0.754 |
| CGTCAAAGTTCAACTCAGGTAACGTAAAGCACGC | 4.24 | 5.85 | 6.43 | 4.55 | 5.06 | 5.03 | 1.38 | 4.21 |
| ACTCGGAGGACAAAGGTCAGATCTACGCCAGTGA | 4.47 | 5.88 | 5.52 | 1.38 | 4.78 | 3.36 | 0.695 | 1.27 |
| ATATGTAGGTTAAGGGTGATTCAGGTTGGTTCGC | 1.8 | 1.14 | 1.06 | 0.792 | 1.62 | 1.56 | 1.39 | 1.41 |
| TCATATAGGTAATACAGGTGAAATTCGGCATCTA | 0.536 | 0.764 | 0.496 | 1.51 | 1.34 | 1.04 | 0.421 | 0.0975 |
| TAATATAGGTAAAGGTGAAAGTCGAACGATATGA | 1.71 | 1.62 | 1.66 | -0.417 | 2.32 | 1.45 | 0.232 | 0.489 |
| CGTCAAAGTTCAACGTAACGTAACAGAAAGCAGC | 3.83 | 5.52 | 5.97 | 4.56 | 4.19 | 1.78 | -0.366 | 3.03 |
| CATTACGGGTCACTCCAGGTTATAGCATCGGAGT | 3.31 | 4.59 | 4.57 | 1.53 | 4.65 | 5.06 | 0.963 | 1.83 |
| TAGCGTAGGTCATTGGGCCAGTATAGTACGCATC | 2.8 | 3.98 | 4.08 | 0.868 | 3.6 | 2.08 | -0.396 | 0.725 |
| GCTCGGAGGACAAGGTCAGAGGTTTGTCCGTAGA | 3.27 | 3.12 | 3.27 | 0.666 | 2.53 | 3.07 | 1.42 | 1.2 |
| GCTAGCAGGCCATTTGGGTCACTCAGTGACGGGC | 1.63 | 0.822 | 1.04 | 0.0208 | 0.754 | 1.9 | 0.383 | 0.166 |
| CAAACTAGGTCAAGCTCAAAGTCGGTTTGTGCCA | 3.34 | 4.06 | 4.98 | 1.53 | 2.55 | 3.2 | 1.34 | 0.374 |
| CTCGAAAGGTCGTGCTCAGGTGAGTAAACCAAAC | 2.84 | 5.23 | 4.05 | 1.99 | 4.99 | 4.08 | 0.933 | 0.941 |
| CGAACTAAGTCAGAACAGGACAGTGAAGGATGAT | 0.68 | 0.103 | 0.431 | 0.106 | 0.167 | 1.14 | -0.281 | -0.107 |
| TCTAGTTGGTCACAGGTCACACACTCGAAATGCG | 3.55 | 3.75 | 3.33 | 1.62 | 3.83 | 2.96 | 1.97 | 1.7 |
| ACTATTAGTTGACTTAGGGCAACTGATACGACGC | 0.726 | 0.872 | 1.07 | 0.417 | 0.497 | 1.31 | 0.235 | 0.0906 |

| Sequence | PBM binding z-score [1] | PBM binding z-score [2] | PBM binding z-score [3] | PBM binding z-score [4] | PBM binding z-score [5] | PBM binding z-score [6] | PBM binding z-score [7] | PBM binding z-score [8] |
| --- | --- | --- | --- | --- | --- | --- | --- | --- |
| CGTCAAAGTTCAACTAAGGCAACGTAAAGCACGC | 4.17 | 5.79 | 6.64 | 4.64 | 5.05 | 4.74 | 0.241 | 3.68 |
| TCTTGTAGATCAACAGGAGGTTAACAAAGATCGA | 0.875 | 1.22 | 0.542 | 0.267 | 1.3 | 1.22 | 0.0101 | -0.33 |
| CCTACTGGTCCATCAGGTCATTGATATCAACGTT | 2.5 | 1.6 | 1.47 | 1.04 | 1.28 | 3.41 | 3.29 | 2.02 |
| TCATATAGGTAAAGGTGAAAGTGGAACGATATGA | 1.44 | 1.71 | 1.52 | 0.597 | 2.41 | 1.36 | -0.306 | -0.115 |
| ACTAGTTGGTCAGCTGAGGTGACACACAATTCGG | 1.74 | 1.34 | 1.29 | -0.108 | 0.902 | 4.41 | 2.03 | 0.149 |
| GCAGACAGGTGAAACGCAGGTAATTCAGGGTGGC | 0.413 | 0.684 | 0.304 | -0.376 | 0.614 | 1.38 | -0.381 | -0.586 |
| TCTAACAGGCCAGAGGGTCACTCAAGAGGTACGG | 3.05 | 2.78 | 2.14 | 1 | 2.88 | 1.71 | -0.107 | 0.997 |
| ATCGAAAGGTCGTGGTGAGTATAGAGAAAGGGAA | 2.85 | 4.45 | 3.8 | 1.52 | 4.79 | 2.82 | 0.58 | 1.23 |
| ATCTCTAGGTAACAAGTTCAGTGACAGAGAGGAC | 1.97 | 1.58 | 1.52 | 0.868 | 0.971 | 1.49 | 1.14 | 2.97 |
| GGAACGAGGGCAATCGAGTTGATAGCATGGCGAT | 0.554 | 1.14 | 1.22 | 1.84 | 0.638 | 2.64 | -0.649 | 1.87 |
| AATACAGGGTCACTCGGCCAGAGTAGGTACGAAT | 3.24 | 5.28 | 5.06 | 3.27 | 5.63 | 3.4 | 0.907 | 2.84 |
| TCTAGCAGACCAGAGGGTCACTCAAGAGGTACGG | 2.18 | 1.95 | 1.42 | -0.0475 | 2.19 | 1.43 | -0.387 | 0.415 |
| ACTTACGGGTAAACGAGGTTATAGCACGCGTATA | 1.12 | 0.939 | 0.812 | 0.819 | 1.57 | 3.64 | 0.765 | 1.45 |
| ACTTACGGGTCAACGAGGCTATAGCACGCGTATA | 3.07 | 5.01 | 4.51 | 2.15 | 5.06 | 3.35 | 0.239 | 1.55 |
| ATAATGAGGTTAAGATCAGGGAAACAGAATACAT | 0.864 | 2.47 | 1.96 | 1.16 | 2.68 | 2.74 | 1.02 | 0.406 |
| GCAGACAGGTGAAACGCAGGGAACTCAGGGTGGC | -0.128 | 0.193 | 0.108 | -1.09 | 0.587 | 0.258 | -0.443 | -0.619 |
| TCTATTAGTTGAAGGGCAACCGTCGAGTCCGTTT | 1.41 | 0.513 | 0.573 | 1.63 | 0.558 | 0.234 | 0.122 | 1.61 |
| GCATATAGGTAATACGAGGTGAAAGTCCGATTGT | 0.883 | 0.378 | 0.419 | 0.527 | 0.781 | 4.46 | 1.41 | -0.0522 |
| GCTATTAGTTCAAAGGGCAACCGAATGATTCTCG | 2.95 | 3.39 | 2.76 | 3.02 | 4.05 | 1.74 | -0.325 | 1.87 |

| Sequence | PBM binding z-score [1] | PBM binding z-score [2] | PBM binding z-score [3] | PBM binding z-score [4] | PBM binding z-score [5] | PBM binding z-score [6] | PBM binding z-score [7] | PBM binding z-score [8] |
| --- | --- | --- | --- | --- | --- | --- | --- | --- |
| ATCTCTAGGTAACCGAGTTCAGTGAATGCCGAAC | 1.31 | 0.6 | 0.669 | 1.39 | 0.704 | 1.72 | 0.663 | 4.05 |
| CCTTACGGGTCAAGGATATAGCACGGGTGGTACG | 3.04 | 4.53 | 4.5 | 0.465 | 4.68 | 2.38 | 0.293 | 0.886 |
| ATCGAAAGGTCGACGAGGTAAGTATACACCGTTT | 2.39 | 3.89 | 3.66 | 1.2 | 4.03 | 3.14 | 0.239 | 0.679 |
| CGTCCAAGGTCAGAGAGGTCAGTGAGTGCCGAGT | 5.29 | 6.35 | 7.09 | 3.37 | 5.51 | 4.37 | 3.07 | 6.07 |
| CCTACTGGGCTAAGGTCATTGATCAGTCAAAGCA | 3.59 | 4.14 | 3.51 | 1.83 | 4.07 | 3.95 | 4.04 | 2.94 |
| CCGACTGGGGCATAAGGTTAACATAAGCCAGCCC | 1.89 | 2.08 | 1.34 | -0.0628 | 1.45 | 2.08 | 1.06 | -0.243 |
| CCGACTGGGGCAAAGGTTCCCATACTCAGTACGA | 0.64 | 0.839 | 0.494 | -0.0939 | 0.724 | -0.141 | -0.168 | -0.00727 |
| CCGACTGGGGAAGAAAGGTTACCATACCATCCGG | 1.97 | 0.982 | 0.848 | -0.897 | 1.49 | 1.09 | -0.21 | -0.0513 |
| AGAATTAGGTTATTAAGATCAGGGAATTGCGGTC | 0.844 | 0.403 | 0.569 | 0.599 | 0.275 | 0.913 | 0.502 | 0.494 |
| AGTCAAAGTTCATCTAGGTAACGTAAGATATGCT | 4.07 | 5.59 | 6.2 | 4.76 | 4.97 | 3.05 | 0.224 | 4.94 |
| TCAGACAGGTGAAGGTCACTCAGGTACGCAGTCG | 4.11 | 3.63 | 4.11 | 1.7 | 3.51 | 3.79 | 1.43 | 2.39 |
| ACTATTAGTTGAGACGAGGGTAACCGATAGGTTG | 0.218 | 0.256 | 0.596 | 0.227 | 0.443 | 1.55 | -0.208 | 0.283 |
| TCTAGTAGATCAAAGGTTAAGAAAGCCGAAGCCT | 1.26 | 1.37 | 0.721 | 0.713 | 3.04 | 1.19 | -0.728 | -0.063 |
| CCAGACTGGTGAGAAGGTAACTCAGCCTCGATTA | -0.313 | -0.398 | -0.424 | -0.127 | -0.237 | -0.0936 | -0.27 | -0.352 |
| ACAGACAGGTGAGTAAAGGTAACTCAGCTGGACG | 0.365 | 0.666 | 0.622 | -0.605 | 0.915 | 1.67 | -0.828 | -0.485 |
| ACAGATAGGTGAGTGAAGGTAACTCAGCTGGACG | 0.126 | 0.246 | 0.547 | -0.347 | 0.347 | 1.65 | -0.341 | -0.149 |
| ATCGAAAGGTCGAGGTGAGGATAGAGAAAGGGAA | 3.07 | 4.35 | 4.28 | 0.642 | 4.31 | 3.87 | 1.64 | 0.466 |
| CGTCCAAGGTGAAGGTCAGTGAAAGAGACTCGAA | 3.4 | 3.39 | 3.88 | 0.585 | 2.36 | 2.71 | 0.956 | 0.389 |
